Here are results for 18 molecules from PubChem BioAssay (NCATS).

“And” between values parts separate entries of the source, which are not always exact repeats. Equal values may be shown once. Results filed as inconclusive are left out. The source made the active and inactive calls. The call rests on the fitted dose curve.
Potency means the concentration at half of the fitted maximal effect.

This test can be described thus: Primary qHTS to identify inhibitors of SARS-CoV-2 cell entry (AID 1645846). Further: nearly all actives have a fitted effect of over 45% in size. Particulars: SARS-CoV-2 pseudovirus cell entry assay, luminescence; activity change, negative = inhibition: at 57.1 µM (top of the series) unless noted; series mostly up to 57.1 µM. The procedure, abridged: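 Inhibition of spike-mediated entry was scored in human ACE2-transfected Expi293F cells. Particles were MLV-pseudotyped with Wuhan-Hu-1 S carrying a 19-aa C-terminal deletion; signal was luciferase after two days, scaled between spike PP and fusion-protein-free PP.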
For orientation: Quantitative high-throughput screening tests each substance at several concentrations.
On to `CC(=O)OCC(=O)[C@@]1(O)CC[C@H]2[C@@H]3CCC4=CC(=O)C=C[C@]4(C)[C@@]3(F)[C@@H](O)C[C@@]21C`, for which the activity change, negative = inhibition was 2.18%.

For `CC1(C)O[C@H]2CC(=O)OC[C@]23[C@H]2CC[C@@]4(C)[C@H](c5ccoc5)OC(=O)[C@H]5O[C@]54[C@]2(C)C(=O)C[C@@H]13`, the activity change, negative = inhibition was -13.1%.

As to `CC(=O)NS(=O)(=O)c1ccc(N)cc1`, the molecule was classed as inactive.

`CN(C)c1ccc2nc3ccc(=[N+](C)C)cc-3sc2c1`: the Potency is 8.91 µM (active) and 7.08 µM (active).

With `CCOC(=O)C1=C(C)NC(C)=C(C(=O)OC)C1c1cccc([N+](=O)[O-])c1` (stereo not drawn), the outcome was inactive.

For `CCn1cc(C(=O)O)c(=O)c2cnc(N3CCNCC3)nc21`, the activity change, negative = inhibition turned out to be 0.978%.

As to `Cc1onc(-c2ccccc2)c1-c1ccc(S(N)(=O)=O)cc1`, the activity change, negative = inhibition was -25.7% and -12.6%.

On to `CCCc1ccc(OCC(=O)N2CCN(C(=O)COc3ccc(CCC)cc3OC)CC2)c(OC)c1`, for which the activity change, negative = inhibition was -6.24%.

As for `CNCCCC12CCC(c3ccccc31)c1ccccc12`, the Potency was 28.2 µM (active).

On to `CCCCCCCCCCCCOCCO`, for which the activity change, negative = inhibition was -19.3%.

Regarding `Nc1ccc(S(=O)(=O)NC(=O)c2ccccc2)cc1`, the outcome was inactive.

On to `Cc1ccc(Cl)c(Nc2ccccc2C(=O)O)c1Cl`, for which the activity change, negative = inhibition was -1.76%.

`CC(=O)Nc1ccc(C(=O)O)cc1`: the outcome was inactive.

With `C[N+](C)(C)CCOC(N)=O`, the molecule was called inactive.

As for `CCN(Cc1ccncc1)C(=O)C(CO)c1ccccc1` (stereo not drawn), the call was inactive.

In the case of `Cc1noc(NS(=O)(=O)c2ccc(N)cc2)c1C`, the activity change, negative = inhibition was -11.7%.

For the molecule `CC(C)c1ccc2oc3nc(N)c(C(=O)O)cc3c(=O)c2c1`, the Potency entry was “inactive”.

As to `CCn1nc(C(=O)O)c(=O)c2cc3c(cc21)OCO3`, the outcome was inactive.
